High-throughput results from PubChem BioAssay.
PAFAH1B3 FP inh: PAFAH1B3 enzyme inhibitors, primary screen, biochemical, fluorescence polarization, human. Platelet-activating factor acetylhydrolase IB subunit alpha1 (Homo sapiens), Q15102. recombinant PAFAH1B3, FP-rhodamine probe. inhibition, % at 3.39 µM. 340,000 compounds, 0.28% hits. AID 492972, 2010;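 active = inhibition above the screen-wide average of all tested compounds plus 3 SD, cut at about 25% in these data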;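 note: 0% = enzyme with DMSO only and 100% = wells lacking PAFAH1B3 protein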
pPAFAH inh: pPAFAH enzyme inhibitors, primary screen, biochemical, fluorescence polarization, human; Platelet-activating factor acetylhydrolase (Homo sapiens), Q13093; recombinant pPAFAH, FP-rhodamine probe fluorescence polarization; 330,000 compounds, 1.5% hits; inhibition, % at 3.39 µM;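 active = inhibition above the mean inhibition across the screen plus 3 SD, cut at about 25% in these data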;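 note: inhibitors block binding of the rhodamine activity-based probe so polarization drops; 0% = enzyme with DMSO and 100% = wells lacking pPAFAH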
Target sequence (Q13093 whole entry, looked up): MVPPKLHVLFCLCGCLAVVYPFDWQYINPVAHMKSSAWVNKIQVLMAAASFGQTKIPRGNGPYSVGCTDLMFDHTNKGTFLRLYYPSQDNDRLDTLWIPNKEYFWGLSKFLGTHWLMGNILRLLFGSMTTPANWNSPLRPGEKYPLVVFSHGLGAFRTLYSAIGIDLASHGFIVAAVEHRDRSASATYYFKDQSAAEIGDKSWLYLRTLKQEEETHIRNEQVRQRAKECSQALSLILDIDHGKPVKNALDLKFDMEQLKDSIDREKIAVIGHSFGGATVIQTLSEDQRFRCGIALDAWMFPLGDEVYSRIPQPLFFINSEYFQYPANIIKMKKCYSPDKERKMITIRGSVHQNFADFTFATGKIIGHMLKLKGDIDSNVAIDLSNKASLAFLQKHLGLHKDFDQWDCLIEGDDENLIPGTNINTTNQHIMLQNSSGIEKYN
PME-1 inh: PME-1 inhibitors via competitive probe labeling, primary screen, biochemical, fluorescence polarization, FP-Rh probe, HTS; Protein phosphatase methylesterase 1 (Homo sapiens), Q9Y570; recombinant PME-1; inhibition, % at 5.9 µM; 320,000 compounds, 0.53% hits; AID 2130, 2009;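 active = inhibition above the campaign mean of all compounds plus 3 SD, cut at about 26% in these data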;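 note: competitive labeling of PME-1 active site by serine hydrolase directed probe; 0% = PME-1 with DMSO and 100% = wells lacking PME-1 enzyme; inhibitors block probe labeling so polarization falls and inhibition rises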
PAFAH2 FP inh: PAFAH2 enzyme inhibitors, primary screen, biochemical, fluorescence polarization, human; Platelet-activating factor acetylhydrolase 2, cytoplasmic (Homo sapiens), Q99487; recombinant PAFAH2, FP-rhodamine activity probe; inhibition, % at 3.39 µM; 340,000 compounds, 0.99% hits; AID 492956, 2010;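 active = inhibition above the mean over all tested compounds plus 3 SD, cut at about 30% in these data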;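 note: inhibitors block probe labeling of enzyme so polarization drops; 0% = enzyme with DMSO and 100% = wells lacking PAFAH2 protein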
Fam108B counter: mouse Fam108B serine hydrolase inhibitors, primary screen, counter-screen for RBBP9 inhibitor project, biochemical, fluorescence polarization; recombinant Fam108B, FP-Rh probe fluorescence polarization; 300,000 compounds, 0.33% hits; inhibition, % at 9.51 µM;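 active = inhibition above the screen mean inhibition plus 3 SD, computed separately per campaign, cut at about 18% in these data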;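 note: inhibitors lower polarization as less probe binds the enzyme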
PAFAH1B2 FP inh: PAFAH1B2 enzyme inhibitors, primary screen, biochemical, fluorescence polarization, human | Platelet-activating factor acetylhydrolase IB subunit alpha2 (Homo sapiens), P68402 | recombinant PAFAH1B2, FP-rhodamine activity probe | inhibition, % at 3.39 µM | 340,000 compounds, 1.2% hits;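 active = inhibition above the mean of all tested compounds plus 3 SD, cut at about 24% in these data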;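 note: 0% = enzyme with DMSO and 100% = wells lacking PAFAH1B2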
Target sequence (P68402 whole entry, looked up): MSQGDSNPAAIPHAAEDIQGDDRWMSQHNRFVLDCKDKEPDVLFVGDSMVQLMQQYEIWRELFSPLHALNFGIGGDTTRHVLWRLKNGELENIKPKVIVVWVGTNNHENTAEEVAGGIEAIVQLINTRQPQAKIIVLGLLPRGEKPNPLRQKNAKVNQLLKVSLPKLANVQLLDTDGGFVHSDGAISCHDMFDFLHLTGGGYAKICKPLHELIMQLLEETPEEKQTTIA
Fam108b confirm: mouse Fam108b serine hydrolase inhibitors, confirmation, counter-screen for RBBP9 inhibitor project, biochemical, fluorescence polarization, triplicate. shares compounds with Fam108B counter. 930 compounds, 44% hits. recombinant Fam108b, FP-Rh probe fluorescence polarization. inhibition, % at 9.51 µM;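 active = inhibition above a limit from the primary screen, the mean over all compounds plus 3 SD, cut at about 19% in these data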;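 note: 0% = median of active Fam108b wells and 100% = catalytically dead S170A mutant; inhibitors free the probe so polarization falls as inhibition rises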
Fam108b inh: inhibition of mouse Fam108b by HTS hits, late-stage follow-up, biochemical, gel-based ABPP, soluble recombinant form; shares compounds with Fam108B counter; fluorophosphonate probe; inhibition, % at 20 µM; 260 compounds, 44% hits; AID 588649, 2011; in the data active = inhibition above about 40%
pPAFAH FP conf: pPAFAH (PLA2G7) enzyme inhibitors, confirmation, biochemical, fluorescence polarization, human | shares compounds with pPAFAH inh | recombinant pPAFAH, FP-Rh probe fluorescence polarization | inhibition, % at 3.39 µM | 2,300 compounds, 72% hits;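 active = mean inhibition of the triplicate above the hit cutoff set for the earlier primary screen, cut at about 25% in these data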;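 note: 0% = enzyme with DMSO and 100% = wells lacking pPAFAH enzyme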
PAFAH1B3 conf FP: PAFAH1B3 enzyme inhibitors, confirmation, biochemical, fluorescence polarization, human; shares compounds with PAFAH1B3 FP inh; recombinant PAFAH1B3, FP-Rh activity-based probe; 390 compounds, 30% hits; inhibition, % at 3.39 µM;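 active = average inhibition over triplicate runs above the hit cutoff set in the earlier primary screen, cut at about 25% in these data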;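 note: 0% = enzyme with DMSO and 100% = wells lacking PAFAH1B3 protein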
An asterisk follows results filed as active. Rows were chosen to be rich in hits. Some 2.9% of all compounds tested hit in one or more screens of this group.

How did C=CCn1c(NC(=O)c2ccccc2Cl)c(C#N)c2nc3ccccc3nc21 do in these assays?
PAFAH1B3 FP inh: 60.4*; pPAFAH inh: 8.3; PME-1 inh: 21.3; PAFAH2 FP inh: 5.9; Fam108B counter: 49.3*; PAFAH1B2 FP inh: 17.2; Fam108b confirm: 2.0; PAFAH1B3 conf FP: 7.8

What do the screens show for `CCN(CC)c1ccc(/C=N/Nc2nc3ccccc3[nH]2)c(O)c1`?
PAFAH1B3 FP inh: 26.8*; pPAFAH inh: 19.3; PME-1 inh: 7.5; PAFAH2 FP inh: 6.3; Fam108B counter: 21.2*; PAFAH1B2 FP inh: 12.6; Fam108b confirm: 19.4*; PAFAH1B3 conf FP: 25.6*

What do the screens show for `O=c1[nH]c(Nc2ccccc2)cc2ccccc12`?
PAFAH1B3 FP inh: 31.1*; pPAFAH inh: -6.4; PME-1 inh: 8.5; PAFAH2 FP inh: 2.2; Fam108B counter: 23.7*; PAFAH1B2 FP inh: 8.0; Fam108b confirm: 36.8*; Fam108b inh: 0.0; PAFAH1B3 conf FP: 18.4

How did CCOc1ccc(S(=O)(=O)NCc2cccnc2)cc1C(C)C do in these assays?
PAFAH1B3 FP inh: -4.5; pPAFAH inh: -1.7; PME-1 inh: 8.5; PAFAH2 FP inh: -5.8; Fam108B counter: -2.6; PAFAH1B2 FP inh: 5.7

Results for O=C(N/N=C/c1cc(Br)c(O)c(Br)c1)C1CC1 ?
PAFAH1B3 FP inh: -0.4; pPAFAH inh: 14.3; PME-1 inh: -3.6; PAFAH2 FP inh: -8.2; Fam108B counter: -5.3; PAFAH1B2 FP inh: 8.6

What do the screens show for `C=CC(C)(O)CCCC(C)CCCC(C)CCCC(C)C` (stereo unspecified)?
PAFAH1B3 FP inh: 8.1; pPAFAH inh: -1.1; PME-1 inh: 2.0; PAFAH2 FP inh: 12.8; PAFAH1B2 FP inh: 4.4

Results for Cc1ccc(NC(=O)CN2C(=O)N/C(=C/c3cccn3-c3ccc(C(=O)O)cc3)C2=O)cc1 ?
PAFAH1B3 FP inh: 24.2; pPAFAH inh: 70.5*; PME-1 inh: -9.6; PAFAH2 FP inh: 52.5*; Fam108B counter: 43.5*; PAFAH1B2 FP inh: 10.0; Fam108b confirm: 39.4*; Fam108b inh: 0.0; pPAFAH FP conf: 40.9*

How did O=C(O)C1Nc2c(O)cccc2C2C=CCC12 (stereo unspecified) do in these assays?
PAFAH1B3 FP inh: 39.5*; pPAFAH inh: 87.7*; PME-1 inh: 14.4; PAFAH2 FP inh: 50.2*; Fam108B counter: 65.7*; PAFAH1B2 FP inh: 35.8*; Fam108b confirm: 56.6*; pPAFAH FP conf: 42.5*

What do the screens show for `O=C1Nc2ccc(Br)cc2C12NNc1ccccc1O2` (stereo unspecified)?
PAFAH1B3 FP inh: 27.4*; pPAFAH inh: 29.4*; PME-1 inh: 37.8*; PAFAH2 FP inh: 14.8; Fam108B counter: 21.0*; PAFAH1B2 FP inh: 12.1; Fam108b confirm: 11.5; PAFAH1B3 conf FP: 14.6

What do the screens show for `O=C(NCc1ccccc1F)c1cccs1`?
PAFAH1B3 FP inh: 5.0; pPAFAH inh: -1.4; PME-1 inh: -1.1; PAFAH2 FP inh: -1.9; Fam108B counter: 1.5; PAFAH1B2 FP inh: 3.2

What do the screens show for `CCOc1ccc(S(=O)(=O)N2CCN(C(=O)CCC(=O)N3CCOCC3)CC2)cc1`?
PAFAH1B3 FP inh: -5.5; pPAFAH inh: 5.6; PME-1 inh: 7.8; PAFAH2 FP inh: 5.6; Fam108B counter: 2.9; PAFAH1B2 FP inh: 3.3

Results for Nc1nonc1N/N=C/c1c(O)ccc2ccccc12 ?
PAFAH1B3 FP inh: 31.0*; pPAFAH inh: 23.5; PME-1 inh: 29.7*; PAFAH2 FP inh: 18.4; Fam108B counter: 23.7*; PAFAH1B2 FP inh: 15.5; Fam108b confirm: 6.5; PAFAH1B3 conf FP: 16.9

Results for Cc1cc(C2CCCCC2)n(O)c(=O)c1 ?
PAFAH1B3 FP inh: 3.5; pPAFAH inh: 5.9; PME-1 inh: -2.4; PAFAH2 FP inh: -0.3; Fam108B counter: -9.1; PAFAH1B2 FP inh: 0.2

Results for COc1ccc(-c2cc3c(=O)n(CC(=O)NCc4ccc(F)cc4)ncn3n2)cc1 ?
PAFAH1B3 FP inh: -6.7; pPAFAH inh: -1.1; PME-1 inh: -0.6; PAFAH2 FP inh: -12.2; Fam108B counter: -1.8; PAFAH1B2 FP inh: 2.5

How did N#CC1(NC(=O)COC(=O)c2cc([N+](=O)[O-])ccc2N2CCCC2)CCCCC1 do in these assays?
PAFAH1B3 FP inh: 4.3; pPAFAH inh: 2.3; PME-1 inh: 0.1; PAFAH2 FP inh: -0.3; Fam108B counter: -3.7; PAFAH1B2 FP inh: -0.2

What do the screens show for `COc1cc(OC)c2cc(C(=O)N/N=C/c3ccccc3O)[nH]c2c1`?
PAFAH1B3 FP inh: 28.9*; pPAFAH inh: 22.4; PME-1 inh: 31.7*; PAFAH2 FP inh: 8.8; Fam108B counter: 28.9*; PAFAH1B2 FP inh: 11.1; Fam108b confirm: 12.9; PAFAH1B3 conf FP: 21.3

Results for CCOc1ccc(-c2csc(/C(C#N)=C\c3ccc(O)c([N+](=O)[O-])c3)n2)cc1 ?
PAFAH1B3 FP inh: 34.6*; pPAFAH inh: 21.2; PME-1 inh: 25.8; PAFAH2 FP inh: 18.9; Fam108B counter: 25.0*; PAFAH1B2 FP inh: 14.4; Fam108b confirm: 5.8; PAFAH1B3 conf FP: 22.3

Results for CC1=NN(c2cccc(C(=O)O)c2)C(=O)/C1=C\C=C\c1ccco1 ?
PAFAH1B3 FP inh: 13.0; pPAFAH inh: 44.8*; PME-1 inh: -6.8; PAFAH2 FP inh: 48.5*; Fam108B counter: 24.4*; PAFAH1B2 FP inh: 10.1; Fam108b confirm: 29.4*; pPAFAH FP conf: 32.0*

Results for CC(=O)c1ccc(S(=O)(=O)N2CCC(NC(=O)c3ccccc3)CC2)cc1 ?
PAFAH1B3 FP inh: 1.4; PAFAH2 FP inh: -1.5; PAFAH1B2 FP inh: 1.9
